A short description of assay [1]: qHTS of pediatric cancer cell lines to identify multiple opportunities for drug repurposing: Primary screen for A673 cells (AID 1347092). Also: nearly all actives have a fitted effect of over 45% in size. Also: potency is read from the fitted curve at half-maximal effect. The method in brief:
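Cell viability of A673 measured by CellTiter-Glo ATP luminescence after 48 hours compound exposure. Dilution series spanned 0.78 nM to 46 µM (MIPE, 11-point) or 0.59 nM to 46 µM (NPC, 8-point); bortezomib 2.3 uM positive control.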
(Quantitative high-throughput screening tests each substance at several concentrations.)

Assay [2] can be described thus: qHTS of pediatric cancer cell lines to identify multiple opportunities for drug repurposing: Primary screen for SK-N-MC cells (AID 1347093). Also: potency is read from the fitted curve at half-maximal effect. The method in brief: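 Metabolically active cells were quantified by ATP-dependent luminescence (CellTiter-Glo, 15 min at room temperature) following 48 h treatment. Cells had been plated at 500-1,000 per well and settled for 5 h beforehand.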

Assay [3] can be described thus: qHTS of pediatric cancer cell lines to identify multiple opportunities for drug repurposing: Primary screen for BT-37 cells (AID 1347094). Also: potency is read from the fitted curve at half-maximal effect. The method in brief:
(§1)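 Readout: CellTiter-Glo luminescence, 48 h treatment. Controls DMSO (neutral) and bortezomib 2.3 µM final (positive). Potency and efficacy taken from primary-screen concentration-response curves.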

A short description of assay [4]: qHTS of pediatric cancer cell lines to identify multiple opportunities for drug repurposing: Primary screen for NB-EBc1 cells (AID 1347095). Also: potency is read from the fitted curve at half-maximal effect. The method in brief:
as §1

Assay [5] in a line: qHTS of pediatric cancer cell lines to identify multiple opportunities for drug repurposing: Primary screen for Saos-2 cells (AID 1347097). Also: nearly all actives have a fitted effect of over 40% in size. Also: potency is read from the fitted curve at half-maximal effect. The gist of the method: as §1
Assay [6] in a line: qHTS of pediatric cancer cell lines to identify multiple opportunities for drug repurposing: Primary screen for SK-N-SH cells (AID 1347098). Also: nearly all actives have a fitted effect of over 65% in size. Also: potency is read from the fitted curve at half-maximal effect. The gist of the method: (§2)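 Cells (500-1,000/well) rested 5 h, then received compounds for 48 h; metabolically active cells were measured by CellTiter-Glo luminescence. Final concentrations spanned up to 46 µM (MIPE, 11-point) or 0.59 nM-46 µM (NPC, 8-point) in primary screens, 11-point in follow-ups.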

A short description of assay [7]: qHTS of pediatric cancer cell lines to identify multiple opportunities for drug repurposing: Primary screen for NB1643 cells (AID 1347099). Also: nearly all actives have a fitted effect of over 50% in size. Also: potency is read from the fitted curve at half-maximal effect. The method in brief:
as §1

A short description of assay [8]: qHTS of pediatric cancer cell lines to identify multiple opportunities for drug repurposing: Primary screen for LAN-5 cells (AID 1347100). Also: potency is read from the fitted curve at half-maximal effect. The gist of the method: as §2
A short description of assay [9]: qHTS of pediatric cancer cell lines to identify multiple opportunities for drug repurposing: Primary screen for BT-12 cells (AID 1347101). Also: nearly all actives have a fitted effect of over 25% in size. Also: potency is read from the fitted curve at half-maximal effect. The gist of the method: as §2
The nature of assay [10]: qHTS of pediatric cancer cell lines to identify multiple opportunities for drug repurposing: Primary screen for Rh18 cells (AID 1347102). Also: nearly all actives have a fitted effect of over 65% in size. Also: potency is read from the fitted curve at half-maximal effect. The method in brief: as §2
Assay [11] can be described thus: qHTS of pediatric cancer cell lines to identify multiple opportunities for drug repurposing: Primary screen for OHS-50 cells (AID 1347103). Also: nearly all actives have a fitted effect of over 40% in size. Also: potency is read from the fitted curve at half-maximal effect. The method in brief: as §2
A short description of assay [12]: qHTS of pediatric cancer cell lines to identify multiple opportunities for drug repurposing: Primary screen for RD cells (AID 1347104). Also: nearly all actives have a fitted effect of over 55% in size. Also: potency is read from the fitted curve at half-maximal effect. The method in brief: as §1
A short description of assay [13]: qHTS of pediatric cancer cell lines to identify multiple opportunities for drug repurposing: Primary screen for MG 63 (6-TG R) cells (AID 1347105). Also: nearly all actives have a fitted effect of over 50% in size. Also: potency is read from the fitted curve at half-maximal effect. The method in brief: as §1
Assay [14] can be described thus: qHTS of pediatric cancer cell lines to identify multiple opportunities for drug repurposing: Primary screen for Rh41 cells (AID 1347108). Also: nearly all actives have a fitted effect of over 70% in size. Also: potency is read from the fitted curve at half-maximal effect. The method in brief: as §1
Assay [15] in a line: qHTS of pediatric cancer cell lines to identify multiple opportunities for drug repurposing: Confirmatory screen for NB1643 cells (AID 1347109). Also: nearly all actives have a fitted effect of over 45% in size. Also: potency is read from the fitted curve at half-maximal effect. The gist of the method:
as §2

The nature of assay [16]: qHTS of pediatric cancer cell lines to identify multiple opportunities for drug repurposing: Confirmatory screen for A673 cells (AID 1347110).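 Also: potency is read from the fitted curve at half-maximal effect; cells exposed to compound for 48 h before the viability read; nearly all actives have a fitted effect of over 65% in size.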 The gist of the method:
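Viability was read as ATP luminescence (CellTiter-Glo) after 48 h of compound exposure at 37 C in A673 cells seeded at 500-1,000/well. Titrations reached 46 uM final, with 11 points in the confirmatory screen. Concentration-response curves were fitted directly.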

Assay [17] can be described thus: qHTS of pediatric cancer cell lines to identify multiple opportunities for drug repurposing: Confirmatory screen for SK-N-MC cells (AID 1347111).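 Also: potency is read from the fitted curve at half-maximal effect; cells exposed to compound for 48 h before the readout; nearly all actives have a fitted effect of over 70% in size.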 The gist of the method: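 Seed 500-1,000 cells/well; rest 5 h at 37 degrees C. Pin-transfer compounds, 11-point titration. Incubate 48 h. Add CellTiter-Glo, 15 min RT, read luminescence.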
A short description of assay [18]: qHTS of pediatric cancer cell lines to identify multiple opportunities for drug repurposing: Primary screen for control Hh wild type fibroblast cells (AID 1347106). Also: nearly all actives have a fitted effect of over 55% in size. Also: potency is read from the fitted curve at half-maximal effect. The method in brief:
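Viability after 48 h compound treatment at 37C, 500-1,000 cells/well, read as ATP luminescence with CellTiter-Glo. Primary screens used 11-point (MIPE, 0.78 nM-46 µM) or 8-point (NPC, 0.59 nM-46 µM) final concentrations; follow-up screens used 11-point dilutions.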

Assay [19] can be described thus: qHTS of pediatric cancer cell lines to identify multiple opportunities for drug repurposing: Primary screen for Rh30 cells (AID 1347107). Also: series mostly up to about 46 µM; nearly all actives have a fitted effect of over 75% in size. The gist of the method: as §2

The structures appear in SMILES notation. Inconclusive results are not listed. Calls of active or inactive are those of the source. Calls follow the shape of the dose curve; as a rule, active = well fitted curve in the direction sought with a large enough effect; inconclusive = small, poorly fitted or top-dose-only effect, or another doubt; inactive = no such curve, though single readings can be large; an effect the other way counts as inactive or inconclusive.

As to `O=C(Nc1cc2cc[nH]c2cn1)c1ccccc1`, the Potency in assay [1] was 7.43 µM (active); in [2], 11.8 µM (active); in [3], 7.69 µM (active); in assay [4], 13.2 µM (active); in [5], 11.8 µM (active); in [6], 19.2 µM (active). Also, the Potency in assay [7] was 14.8 µM (active); in assay [8], 14.8 µM (active); in assay [9], 6.85 µM (active); in assay [10] it was 11.8 µM (active); in assay [11] it was 10.9 µM (active); in [12], 14.8 µM (active). The Potency in [13] is 14.8 µM (active); in [14], 18.7 µM (active); in [15], 10.4 µM (active); in assay [16], 1.65 µM (active); in assay [17], 2.61 µM (active).

As to `COc1ccc2c(c1OC)C(=O)OC2[C@H]1c2c(cc3c(c2OC)OCO3)CCN1C` (some centres undefined), the Potency in assay [1] is 0.0743 µM (active); in assay [2], 0.0833 µM (active); in [3], 0.611 µM (active); in assay [4], 0.372 µM (active); in assay [5], 0.235 µM (active); in assay [7] it was 1.18 µM (active). In addition, the Potency in assay [9] was 1.09 µM (active); in assay [11], 0.137 µM (active); in assay [12], 0.372 µM (active); in assay [14], 0.469 µM (active). The Potency result in assay [10] and in assay [15] was “inactive” each time.

Consider `c1cc(N[C@@H]2CCNC2)nc(-c2cnc3ccc(-c4cn[nH]c4)cn23)c1`, for which the Potency in assay [1] was 2.96 µM (active); in assay [2], 4.69 µM (active); in [3] it was 19.3 µM (active); in [5], 18.7 µM (active); in assay [6] it was 24.1 µM (active); in assay [8] it was 11.8 µM (active). Moreover, the Potency in assay [9] was 17.2 µM (active); in assay [10], 20.9 µM (active); in assay [11] it was 19.3 µM (active); in assay [12], 16.6 µM (active); in assay [18], 23.5 µM (active); in [14], 16.6 µM (active). The Potency entry in assay [4] and in assay [19] was “inactive” each time.

In the case of `O=C(C=CC=Cc1ccc2c(c1)OCO2)N1CCCCC1`, the Potency result in assay [1], in assay [2], in [3], in [4], in assay [5] and in assay [6] was “inactive” each time. In addition, the Potency entry in assay [7], in [8], in [10], in assay [11], in assay [12] and in [13] was “inactive” each time. Moreover, the Potency entry in [18], in assay [19] and in assay [14] was “inactive” each time. The results for the Potency in assay [16] and in assay [17] were 16.5 µM (active) and 8.27 µM (active), respectively.

As to `O=C(CN1C(=O)C2(CCCC2)NC[C@H]1c1cc(F)cc(F)c1)Nc1ccc2c(c1)C[C@@]1(C2)C(=O)Nc2ncccc21`, the Potency result in assay [1], in assay [2], in [3], in assay [4], in [5] and in assay [6] was “inactive” in each case. The Potency result in assay [7], in assay [8], in assay [9], in [10], in [11] and in [12] was “inactive” each time. Further, the Potency entry in assay [13], in assay [18], in assay [19] and in [14] was “inactive” in each case.

Consider `COc1cc([C@@H]2c3cc4c(cc3[C@@H](O[C@@H]3O[C@@H]5CO[C@@H](c6cccs6)O[C@@H]5[C@H](O)[C@@H]3O)[C@H]3COC(=O)[C@H]23)OCO4)cc(OC)c1O`, for which the Potency in assay [1] was 0.372 µM (active); in assay [2], 0.0935 µM (active); in [3] it was 0.217 µM (active); in [4], 0.0372 µM (active); in assay [5], 0.59 µM (active); in assay [6], 5.41 µM (active). For the same compound, the Potency in [7] was 0.132 µM (active); in assay [8], 0.0372 µM (active); in assay [9], 6.11 µM (active); in assay [11], 0.485 µM (active); in assay [12] it was 2.96 µM (active); in [16], 0.657 µM (active). Also, the Potency in assay [17] is 0.104 µM (active).

The values above are taken from PubChem BioAssay (NCATS).
